# According to PubChem BioAssay (Tox21):
# Where “and” joins values, the source holds several entries; their conditions need not be identical. Equal values may be shown once. Records with an inconclusive call do not appear. A call without a number means that no potency is given here. A structure can be active in one record and inactive in another. Calls of active or inactive are those of the source. Calls come from the whole dose curve.
# Assay: qHTS assay to identify small molecule antagonists of the estrogen receptor alpha (ER-alpha) signaling pathway using the BG1 cell line (AID 743080);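 note: BG1 cells stimulated with 17beta-estradiol alongside compound; nearly all actives have a fitted effect of over 25% in size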
# Conditions: BG1Luc4E2 ERE-luciferase antagonist mode, luminescence; series mostly up to 70.3 µM
# In short: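 BG1Luc4E2, endogenous ER-alpha, 4xERE-luc; 5 d charcoal-stripped FBS, phenol red free; 24 h plating; cpd + 17beta-estradiol 21.5 h, 37 C/5% CO2; CellTiter-Fluor viability 30 min, then ONE-Glo luciferase 30 min RT.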
# Potency is the fitted concentration of half-maximal effect.
row,SMILES,Potency
1,C=CCOC(=O)CC(C)C,inactive
2,Cc1cccc(Nc2cc(Cl)nc(SCC(=O)O)n2)c1C,inactive
3,NC(=O)N/N=C/c1ccc([N+](=O)[O-])o1,inactive
4,COc1cc2c(c(OC)c1OC)-c1ccc(OC)c(=O)cc1[C@@H](NC(C)=O)CC2,119 nM (active) and 42.7 nM (active) and 86.3 nM (active)
5,NC(=O)N1c2ccccc2C=Cc2ccccc21,inactive
6,COc1ccccc1O,inactive
7,COC1=CC(=O)C[C@@H](C)[C@]12Oc1c(Cl)c(OC)cc(OC)c1C2=O,inactive
8,O=C(O)CN(CC(=O)O)CC(=O)O,inactive
9,CCCCCCCCOc1ccc(C(=O)c2ccccc2)c(O)c1,12.3 µM (active) and 12.2 µM (active)
10,Cc1cnc(NC(=O)C2=C(O)c3ccccc3S(=O)(=O)N2C)s1,inactive
11,COCC(C)N (stereo unspecified),inactive
12,CC(=O)CCC(C)C,inactive
13,CCCCOCCOCCOC(C)=O,inactive
14,O=C(O)CCCCC1CCSS1 (stereo unspecified),inactive
15,CC(C)(C)CC(C)(C)c1ccc(O)c(-n2nc3ccccc3n2)c1,inactive and 61.1 µM (active)
16,CN(C)C=O,inactive
